# From PubChem BioAssay (NCI)
# The panel holds about 83,000 compounds, 20% with a hit somewhere; the sample as a whole holds those more often.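 Activity criterion: percent growth below 10, measured after cells in 96-well plates were exposed to a single compound concentration for 48 hours.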 Unmarked numbers belong to inactive results. Activity calls are given as the source filed them.
# Assays:
# Assay in all cases: NCI-60 one-dose screen, 48 h (100 = growth as untreated, 0 = no growth, -100 = all killed)
# Conditions in all cases: 10 µM unless noted
# SK-MEL-2 melanoma = test system: SK-MEL-2 melanoma
# EKVX NSCLC = test system: EKVX NSCLC
# SN12C renal = test system: SN12C renal
# UO-31 renal = test system: UO-31 renal
# TK-10 renal = test system: TK-10 renal
# ACHN renal = test system: ACHN renal
# CAKI-1 renal = test system: CAKI-1 renal
# HL-60(TB) leukemia = test system: HL-60(TB) leukemia
# CCRF-CEM leukemia = test system: CCRF-CEM leukemia
# MOLT-4 leukemia = test system: MOLT-4 leukemia
# SR leukemia = test system: SR leukemia
# RPMI-8226 leukemia = test system: RPMI-8226 leukemia
# OVCAR-8 ovarian = test system: OVCAR-8 ovarian
# OVCAR-5 ovarian = test system: OVCAR-5 ovarian
# OVCAR-4 ovarian = test system: OVCAR-4 ovarian
# SK-OV-3 ovarian = test system: SK-OV-3 ovarian
# IGROV1 ovarian = test system: IGROV1 ovarian
# OVCAR-3 ovarian = test system: OVCAR-3 ovarian
# HS 578T breast = test system: HS 578T breast
Structure (SMILES),growth (SK-MEL-2 melanoma),growth (EKVX NSCLC),growth (SN12C renal),growth (UO-31 renal),growth (TK-10 renal),growth (ACHN renal),growth (CAKI-1 renal),growth (HL-60(TB) leukemia),growth (CCRF-CEM leukemia),growth (MOLT-4 leukemia),growth (SR leukemia),growth (RPMI-8226 leukemia),growth (OVCAR-8 ovarian),growth (OVCAR-5 ovarian),growth (OVCAR-4 ovarian),growth (SK-OV-3 ovarian),growth (IGROV1 ovarian),growth (OVCAR-3 ovarian),growth (HS 578T breast)
CS(=O)(=O)CCN1CC2CCCC(C2)C1,105%,102%,98.2%,96.9%,96.4%,97.7%,97.1%,81.4%,97.2%,102%,93.9%,101%,104%,102%,102%,100%,115%,110%,102%
C[C@]12CCc3sc(-c4ccccc4O)nc3C1=CC[C@@H]1[C@@H]2CC[C@]2(C)C(=O)CC[C@@H]12,105%,99.7%,101%,85.8%,104%,98.8%,83.5%,,118%,94.7%,109%,107%,105%,104%,108%,102%,103%,104%,105%
COC(=O)[C@@H](C[C@H](Cc1ccccc1)NC(=O)c1csc([C@@H](C[C@H](C(C)C)N(C)C(=O)[C@@H](NC(=O)[C@H]2CCCCN2C)C(C)C)OC(C)=O)n1)NC(=O)OCc1ccccc1,-10.4% [9.5 µM] (active),51.5% [9.5 µM],15% [9.5 µM],27.3% [9.5 µM],45.2% [9.5 µM],16.4% [9.5 µM],35.1% [9.5 µM],-40.2% [9.5 µM] (active),6.42% [9.5 µM] (active),11.8% [9.5 µM],-23.3% [9.5 µM] (active),-9.01% [9.5 µM] (active),13.3% [9.5 µM],42.2% [9.5 µM],46.2% [9.5 µM],12.4% [9.5 µM],13.2% [9.5 µM],-23.7% [9.5 µM] (active),12.9% [9.5 µM]
Cn1cc(C=O)c2nccnc21,123%,96.9%,104%,106%,94.8%,109%,91.4%,107%,102%,101%,105%,103%,,120%,,101%,122%,125%,100%
COc1cccc2c1c(C(=O)C(=O)Nc1ccn[nH]1)cn2Cc1ccc(F)cc1,93.8%,119%,100%,89%,51.7%,101%,46.7%,115%,93.2%,97.5%,,96.8%,101%,91.2%,,95.9%,84.7%,106%,100%
O=C(CCCC1CCCCC1)OCC(Cl)(Cl)Cl,109%,105%,106%,91.1%,98.7%,110%,102%,100%,,107%,103%,95.7%,110%,120%,105%,,106%,104%,103%
C/C(Cc1ccc(Cl)cc1)=C(\c1ccc(OCCN2CCOCC2)cc1)c1ccc(OC(=O)Cc2ccccc2)cc1,84.9%,93.3%,93.8%,67.5%,86.7%,104%,71.6%,100%,98.9%,94.8%,87.1%,,92%,91.1%,101%,109%,86.4%,101%,99.1%
OCCNC(Cc1ccccc1)c1ccc2c(c1)OCO2 (stereo not drawn),72.2%,100%,98.8%,78.9%,73.2%,106%,97.1%,79.6%,111%,82.6%,99.1%,102%,98.7%,105%,117%,74.7%,107%,100%,103%
COC(=O)[C@@H](C)C[C@H](Cc1ccccc1)NC(=O)c1nc([C@@H](C[C@H](C(C)C)N(C)C(=O)[C@@H](NC(=O)[C@H]2CC(=O)CCN2C)C(C)C)OC(C)=O)sc1C(C)C,5.7% (active),30%,17.5%,29.6%,46.5%,21.9%,34.6%,-36.7% (active),9.87% (active),15%,10.9%,-3.35% (active),8.46% (active),35.5%,45.8%,29.1%,14.4%,-15.6% (active),9.66% (active)
O=C(CCCCCCC(=O)Nc1ccc(N(CCCl)CCCl)cc1)NO,49.5%,76.7%,18.8%,62%,38.5%,16.7%,23%,18.4%,19.4%,19.5%,12.2%,49.1%,19.3%,53.7%,44.9%,26.3%,59.2%,41.7%,71.7%
COC(=O)N[C@H]1CCc2c(Br)c(OC)c(OC)c(OC)c2-c2ccc(SC)c(=O)cc21,29.4%,46%,25.1%,18.2%,41.6%,26.7%,13.7%,-43.7% (active),3.65% (active),3.15% (active),-9.73% (active),-3.46% (active),14.8%,35.9%,24.7%,33.1%,9.6% (active),-40.5% (active),1.22% (active)
CCCOC(=O)N[C@H]1CCc2c(Br)c(OC)c(OC)c(OC)c2-c2ccc(SC)c(=O)cc21,34.2%,40.3%,14.1%,20.7%,43%,27.6%,11.2%,-25.7% (active),5.05% (active),10.7%,3.3% (active),-9.16% (active),13.4%,36.7%,32.6%,40.8%,10.9%,-16.8% (active),1.06% (active)
CCC(C)(C)[C@H](NC(=O)[C@H]1CCCCN1C)C(=O)N(C)[C@H](C[C@@H](OC(C)=O)c1nc(C(=O)N[C@@H](Cc2ccccc2)C[C@H](C)C(=O)O)cs1)C(C)C,21.9%,52.6%,17.5%,32.9%,35.1%,11.4%,29%,,2.41% (active),15.5%,6.11% (active),7.76% (active),14.2%,42.5%,40.4%,38.1%,17.5%,5.97% (active),13.3%
CC[C@H](C)[C@H](NC(=O)C12C3C4C1C1C2C3C41NC(C)=O)C(=O)N(C)[C@H](C[C@@H](OC(C)=O)c1nc(C(=O)N[C@@H](Cc2ccccc2)C[C@H](C)C(=O)OC)cs1)C(C)C (stereo partly drawn),49.2%,38.6%,25.6%,59.8%,62%,36.6%,74.1%,-13.3% (active),12.2%,17.7%,16.6%,2.37% (active),17%,47.8%,38.7%,48.5%,31.1%,-33.8% (active),18.6%
CC12CCC3C(CCC4Cc5[nH]c6ccccc6c5CC43C)C1CCC2O (stereo not drawn),67.2%,56.8%,42.8%,56.9%,57.3%,48.3%,45.1%,-32.9% (active),8.61% (active),21.6%,,-20% (active),36.9%,122%,51.8%,29.5%,50.8%,-28.3% (active),-8.19% (active)
Cc1cc(N(CCCl)CCCl)ccc1C=Nc1ccccc1-c1ccccc1,115%,101%,54.8%,59.5%,88.2%,34.4%,27.6%,48.4%,54.2%,41.9%,30.6%,86.7%,74%,43.1%,99.5%,,47.8%,88.3%,104%
